Statin myotox sup = suppressors of simvastatin-induced myotoxicity in C2C12 myotubes. ATP luminescence, 48 h; scaled: DMSO 0, geranylgeraniol control 100. rescue of ATP level, % at 7.49 µM. hit rate 0.78% among 330,000. AID 602340;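 active means mean ATP rescue above about 67%, or every replicate alone reaching that limit, limit read from the data, passing the limit was not always enough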;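 further: myotubes were challenged with 10 µM simvastatin during compound exposure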
ARNT-TACC3 inh = ARNT/TACC3 interaction disruption | AlphaScreen His-ARNT PAS-B/GST-TACC3 binding, luminescence; TACC3 fragment carries E629A point mutation | inhibition, % at 9.99 µM | Q9Y6A5 | hit rate 0.66% among 390,000;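 active means mean inhibition of replicates at least 50% and at least half of replicates each reaching 50%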
CFTR F508del cor = CFTR F508del correction in bronchial cells; activity (quench increase), % at 7.58 µM; hit rate 0.36% among 350,000; CFBE cells, YFP halide quenching; stimulated with forskolin plus potentiator P3; % fluorescence drop versus neutral controls;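 active means mean added fluorescence quench of at least 8% versus neutral control, with both replicates also reaching 8%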;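 further: cells transiently co-express mutant CFTR-F508del with the halide-sensitive YFP; corrector assay measuring rescue of mutant channel to the surface after 24 h compound exposure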
PglD DTNB = blocks C. jejuni PglD acetyltransferase activity. purified PglD enzyme, DTNB colorimetric CoA detection. inhibition, % at 12.5 µM. hit rate 0.098% among 360,000; in the data active means inhibition above about 16%, passing the limit was not always enough
Numbers stand for hits; – = inactive; · = no result given. Sampled rows, rich in hits. Any-hit rate of the full collection: about 1.4%.

SMILES | Statin myotox sup | ARNT-TACC3 inh | CFTR F508del cor | PglD DTNB
Cc1cc(NC(=O)CCNS(=O)(=O)c2ccc3[nH]c(=O)oc3c2)ccc1Br | – | – | – | –
O=C1c2ccccc2-c2onc3c(N4CCN(CCO)CC4)cc(N4CCN(C(=O)c5ccco5)CC4)c1c23 | – | – | – | –
CC1(C)NC(=O)N(CC(O)COc2ccccc2-c2ccccc2)C1=O (configuration not stated) | – | – | · | –
COc1ccccc1C#Cc1ccc2c(c1)[C@H]1[C@H](CCN1S(=O)(=O)c1ccc(C)cc1)[C@@H](CO)N2 | · | · | – | ·
COc1ccccc1C(=O)NCC(=O)OC(C)C(=O)NC(=O)NC1CCCCC1 (configuration not stated) | 87 | – | · | –
COCCN=c1scc(-c2ccc3c(c2)NC(=O)CO3)n1/N=C(\C)c1ccc(O)cc1 | – | – | – | –
COCCn1c(-c2ccccc2F)n[nH]c1=S | 137 | – | · | –
CCN(CC)c1ccc(/C=C(/C#N)c2nc3ccc(C)cc3[nH]2)c(OC(C)C)c1 | – | – | 17 | –
CO[C@@H]1CN(C)C(=O)c2ccc(NC(=O)C3CCOCC3)cc2OC[C@@H](C)NC[C@@H]1C | – | – | – | –
Cc1nn(-c2ccccn2)c2c1-c1nc(N)ncc1CC2 | 115 | – | · | –
O=C(Nc1ccc(S(=O)(=O)NC2=NCCCCC2)cc1)c1ccc([N+](=O)[O-])s1 | 85.6 | – | – | –
Cc1ccc(Cl)cc1N1CCN(C(=O)c2ccc(CN3CCOCC3)cc2)CC1 | – | – | – | –
COc1ccc(C(=O)c2cc([N+](=O)[O-])ccc2N2CCN(C)CC2)cc1 | · | – | 16 | ·
Cc1cccc(OCCNC(=O)c2ccc(Cl)c(S(=O)(=O)NCc3cccnc3)c2)c1 | – | – | 14.3 | –
Cc1ccc(O)c(NC(=O)c2cc(-c3cccs3)on2)c1 | 213 | – | – | –
C[C@@H]1CN([C@@H](C)CO)C(=O)c2cc(NS(=O)(=O)c3ccc(Cl)cc3)ccc2O[C@@H](C)CCCCO[C@H]1CN(C)CC1CCCCC1 | · | – | – | –
Cc1nnc(NC(=O)c2ccc(S(=O)(=O)N3CC(C)OC(C)C3)cc2)o1 (configuration not stated) | – | 63.7 | – | –
O=C(NCc1ccccc1)c1ccc(C2SCC(=O)N2Cc2ccccc2)cc1 (configuration not stated) | 78.7 | – | · | ·
COc1ccc(NC(=O)Nc2cccc3c2O[C@@H](CN(C)C(=O)Nc2ccc(C(F)(F)F)cc2)[C@@H](C)CN([C@@H](C)CO)C3=O)cc1 | – | – | – | –
C[C@H]1CN([C@@H](C)CO)C(=O)Cc2cc(NC(=O)CCCN(C)C)ccc2O[C@H]1CN(C)S(=O)(=O)c1ccc(Cl)cc1 | – | – | – | –
C[C@@H]1CN([C@@H](C)CO)S(=O)(=O)c2ccc(-c3ccc(F)cc3)cc2O[C@@H]1CN(C)C | – | – | – | –
Cc1nnc(NC(=O)CSc2ccc3nnc(-c4ccccn4)n3n2)s1 | · | – | – | ·
COc1ccc2c3c(n(C)c2c1)[C@H](CO)NCC31CCN(Cc2cc(-c3ccccc3)on2)CC1 | · | · | 12 | ·
O=S(=O)(c1ccc(F)cc1)N1CC[C@H]2[C@H](CO)Nc3ccc(-c4ccc(F)cc4)cc3[C@H]21 | – | – | – | –
COc1cc2c(cc1OC)C(c1ccccc1)N(C(=O)CCl)CC2 (configuration not stated) | 168 | – | · | –
SMILES | Statin myotox sup | ARNT-TACC3 inh | CFTR F508del cor | PglD DTNB
COC(=O)[C@H]1[C@H](CO)[C@H]2Cn3c(ccc(-c4cccc(F)c4)c3=O)[C@H]2N1Cc1ccccn1 | – | – | – | –
O=C(CN1C(=O)/C(=C/c2ccco2)SC1=S)Nc1ccc(C(=O)O)c(O)c1 | – | – | – | –
COc1ccc(S(=O)(=O)Nc2ccc3c(c2)CC(=O)N([C@@H](C)CO)C[C@@H](C)[C@@H](CN(C)S(=O)(=O)c2ccc(OC)cc2)O3)cc1 | – | – | – | –
CCSC(=O)N1c2ccc(OC)cc2C=CC1C#N (configuration not stated) | · | – | 15.3 | ·
COc1cccc(CNC(=O)[C@@H]2N[C@@H]3c4ccc(/C=C/c5ccccc5)c(=O)n4C[C@@H]3[C@H]2CO)c1 | – | · | – | ·
C[C@@H]1CN([C@H](C)CO)C(=O)Cc2cc(NS(=O)(=O)c3cn(C)cn3)ccc2O[C@@H]1CN(C)Cc1ccc(-c2ccccc2)cc1 | 82 | · | – | ·
CC(=O)N1CCc2c(sc(NC(=O)c3ccc4c(c3)OCCO4)c2C#N)C1 | – | – | 10.5 | –
O=C(CSC1=NNC(c2ccccn2)S1)Nc1ccc(C(F)(F)F)cc1 (configuration not stated) | · | 76 | – | –
COc1cccc(C(C(=O)NC(C)(C)C)N(C(=O)CCC(=O)Nc2cc(C)on2)C(C)(C)C)c1OC (configuration not stated) | 67 | – | · | –
COc1cc(OC)cc(C(=O)N2CC(=O)Nc3ccccc32)c1 | – | – | 8.7 | –
Cc1c(C(=O)Oc2cccc3ccccc23)cnn1-c1ccccc1 | 100 | – | · | –
CC(C(=O)NC1CCCC1)N1CCN(S(=O)(=O)c2ccc(C(C)(C)C)cc2)CC1 (configuration not stated) | – | – | 13 | –
COc1ccc(NC(=O)c2cn(-c3ccccc3)nc2-c2ccncc2)cc1 | · | – | – | ·
CC(C)Nc1nc(-c2ccccn2)nc(-c2ccccc2)c1C#N | · | · | – | ·
CO[C@@H]1CN(C)C(=O)c2cc(NC(=O)CC(F)(F)F)ccc2OC[C@H](C)N(C(=O)C2CCOCC2)C[C@@H]1C | · | · | – | ·
COc1ccc(-c2cc(NC=O)c3ncc(-c4ccc(OC)c(OC)c4)n3c2)cc1 | – | · | 8.4 | –
O=C(C=C1SCCS1)/C=C/c1ccco1 | · | – | · | ·
O=C(O)C1Nc2c(O)cccc2C2C=CCC12 (configuration not stated) | · | 74.6 | – | ·
COc1cc(OC)cc(C(=O)Nn2c(C)nc3ccccc3c2=O)c1 | · | – | · | –
O=C(C1CCOCC1)N1CC2(C1)[C@H](c1ccccc1)[C@@H](CO)N2Cc1ccccc1F | · | · | – | ·
Nc1ccn(C2OC(CO)C(O)C2F)c(=O)n1 (configuration not stated) | – | · | – | –
COc1ccc(-c2[nH]ncc2CN(C)CCN2CCOCC2)cc1F | · | – | – | ·
Cc1cc(C)cc(OCC(=O)NNC(=O)c2cc3ccccc3o2)c1 | – | – | – | –
COC(=O)c1ccc(CSc2nnc(Nc3ccc(C)cc3)s2)o1 | 95.1 | – | · | –
C[C@@H]1CN([C@@H](C)CO)C(=O)c2cc(NC(=O)Nc3ccc(F)cc3)ccc2O[C@@H](C)CCCCO[C@H]1CN(C)Cc1ccc(Cl)c(Cl)c1 | · | 48 | – | –
CCCN(C)C[C@H]1Oc2cc(C#Cc3cccc(OC)c3)ccc2S(=O)(=O)N([C@H](C)CO)C[C@H]1C | – | · | – | ·
CCOC(=O)CCCCC(=O)c1[nH]c(=O)[nH]c1CSc1nc2ccccc2[nH]1 | 95.5 | – | – | –
Cc1noc(C)c1S(=O)(=O)N(C)C[C@@H]1Oc2ccc(NS(C)(=O)=O)cc2CC(=O)N([C@H](C)CO)C[C@@H]1C | – | – | – | –
COc1ccc(Nc2nc(N)nc(COc3ccc(OC)cc3)n2)cc1 | – | – | · | –
O=[N+]([O-])c1ccc(NN=Cc2cccc(O)c2)nc1 | – | · | – | –

Bioassay records (PubChem)
